Test results taken from PubChem BioAssay AID1159580 (chemical genetic matrix, 2015).
Out of some 5,500 compounds screened, about 2,000 (36%) were called active. Not shown: some 18% with an inconclusive outcome. No stated cut-off is given here; in the data, active means normalized growth mostly below about 0.91 (no sharp cut-off); inconclusive means no clear call, values can overlap the other calls; inactive means mostly above about 0.92. The list shows a part of the results.

Assay: chemical genetic growth profiling, strain panel (AID 1159580);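 further: tested at 20 µM; growth read once vehicle control cultures reached saturation at 30 °C; 1 = growth at the plate median or of vehicle wells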
Settings: growth OD
[1] = S. cerevisiae deletion strains, locus YAL013W, strain DEP1, stronger effect = lower value
[2] = S. cerevisiae deletion strains, locus YBR229C, strain ROT2, stronger effect = lower value
[3] = S. cerevisiae deletion strains, locus YDL101C, strain DUN1, stronger effect = lower value
[4] = S. cerevisiae deletion strains, locus YDL134C, strain PPH21, stronger effect = lower value
[5] = S. cerevisiae deletion strains, locus YDR150W, strain NUM1, stronger effect = lower value
[6] = S. cerevisiae deletion strains, locus YEL061C, strain CIN8, stronger effect = lower value
[7] = S. cerevisiae deletion strains, locus YGR078C, strain PAC10, stronger effect = lower value
[8] = S. cerevisiae deletion strains, locus YHR030C, strain SLT2, stronger effect = lower value
[9] = S. cerevisiae deletion strains, locus YJR043C, strain POL32, stronger effect = lower value
[10] = S. cerevisiae deletion strains, locus YJR075W, strain HOC1, stronger effect = lower value
[11] = S. cerevisiae deletion strains, locus YLR039C, strain RIC1, stronger effect = lower value
[12] = S. cerevisiae deletion strains, locus YLR262C, strain YPT6, stronger effect = lower value
[13] = S. cerevisiae deletion strains, locus YMR263W, strain SAP30, stronger effect = lower value
[14] = S. cerevisiae deletion strains, locus YMR307W, strain GAS1, stronger effect = lower value
[15] = S. cerevisiae deletion strains, locus YNL153C, strain GIM3, stronger effect = lower value
[16] = S. cerevisiae deletion strains, locus YNL322C, strain KRE1, stronger effect = lower value
[17] = S. cerevisiae deletion strains, locus YOL006C, strain TOP1, stronger effect = lower value
[18] = S. cerevisiae deletion strains, locus YPL055C, strain LGE1, stronger effect = lower value
[19] = S. cerevisiae deletion strains, locus YPL241C, strain CIN2, stronger effect = lower value
[20] = S. cerevisiae strains, strain wild type, stronger effect = lower value
[21] = S. cerevisiae deletion strains, locus YHR087W, strain rtc3, stronger effect = lower value
[22] = S. cerevisiae deletion strains, locus YJL187C, strain SWE1, stronger effect = lower value
[23] = S. cerevisiae deletion strains, locus YLR058C, strain SHM2 (second series), stronger effect = lower value
[24] = S. cerevisiae deletion strains, locus YLR085C, strain ARP6, stronger effect = lower value
[25] = S. cerevisiae deletion strains, locus YML094W, strain GIM5, stronger effect = lower value
[26] = S. cerevisiae deletion strains, locus YMR219W, strain ESC1, stronger effect = lower value
[27] = S. cerevisiae deletion strains, locus YNL298W, strain CLA4 (second series), stronger effect = lower value
[28] = S. cerevisiae deletion strains, locus YNR030W, strain Alg12, stronger effect = lower value
[29] = S. cerevisiae deletion strains, locus YPR135W, strain CTF4, stronger effect = lower value

Measured: normalized growth

CN(C)CCC[C@@]1(c2ccc(F)cc2)OCc2cc(C#N)ccc21
inactive: [1] 1.02 | S. cerevisiae deletion strains, locus YBR021W, strain FUR4, stronger effect = lower value 1.02 | [2] 1.01 | S. cerevisiae deletion strains, locus YCL029C, strain bik1, stronger effect = lower value 1.02 | S. cerevisiae deletion strains, locus YDL035C, strain GPR1, stronger effect = lower value 1.02 | S. cerevisiae deletion strains, locus YDL074C, strain BRE1, stronger effect = lower value 1.02 | [3] 1.02 | [4] 1.01 | S. cerevisiae deletion strains, locus YDL185W, strain tfp1, stronger effect = lower value 1.03 | S. cerevisiae deletion strains, locus YDL192W, strain arf1, stronger effect = lower value 1.02 | S. cerevisiae deletion strains, locus YDR101C, strain arx1, stronger effect = lower value 1.02 | [5] 1.02 | S. cerevisiae deletion strains, locus YDR162C, strain NBP2, stronger effect = lower value 1.01 | S. cerevisiae deletion strains, locus YDR318W, strain mcm21, stronger effect = lower value 1.03 | S. cerevisiae deletion strains, locus YDR388W, stronger effect = lower value 1.02 | S. cerevisiae deletion strains, locus YDR502C, strain sam2, stronger effect = lower value 1.02 | [6] 1.01 | S. cerevisiae deletion strains, locus YER110C, stronger effect = lower value 1.03 | S. cerevisiae deletion strains, locus YER155C, strain BEM2, stronger effect = lower value 1.01 | S. cerevisiae deletion strains, locus YER167W, strain BCK2, stronger effect = lower value 1.02 | S. cerevisiae deletion strains, locus YGL078C, strain dbp3, stronger effect = lower value 1.03 | S. cerevisiae deletion strains, locus YGL086W, strain mad1, stronger effect = lower value 1.02 | S. cerevisiae deletion strains, locus YGL248W, strain PDE1, stronger effect = lower value 1.02 | [7] 1.03 | S. cerevisiae deletion strains, locus YGR135W, strain pre9, stronger effect = lower value 1.03 | S. cerevisiae deletion strains, locus YGR229C, strain SMI1, stronger effect = lower value 1.02 | S. cerevisiae deletion strains, locus YGR252W, strain gcn5, stronger effect = lower value 1.06 | [8] 1.01 | S. cerevisiae deletion strains, locus YHR079C, strain IRE1 (second series), stronger effect = lower value 1.02 | S. cerevisiae deletion strains, locus YHR094C, strain hxt1, stronger effect = lower value 1.02 | S. cerevisiae deletion strains, locus YHR129C, strain ARP1, stronger effect = lower value 1.01 | S. cerevisiae deletion strains, locus YHR200W, strain rpn10, stronger effect = lower value 1.02 | S. cerevisiae deletion strains, locus YIL066C, strain RNR3, stronger effect = lower value 1.03 | S. cerevisiae deletion strains, locus YIL073C, strain SPO22, stronger effect = lower value 1.06 | S. cerevisiae deletion strains, locus YIL125W, strain kgd1, stronger effect = lower value 1.02 | S. cerevisiae deletion strains, locus YIR030C, strain dcg1, stronger effect = lower value 1.02 | S. cerevisiae deletion strains, locus YJL095W, strain BCK1, stronger effect = lower value 1.02 | S. cerevisiae deletion strains, locus YJL134W, strain LCB3, stronger effect = lower value 1.03 | S. cerevisiae deletion strains, locus YJL168C, strain set2, stronger effect = lower value 1.02 | S. cerevisiae deletion strains, locus YJL187C, strain SWE1 (second series), stronger effect = lower value 1.02 | [9] 1.01 | [10] 1.01 | S. cerevisiae deletion strains, locus YKL009W, strain mrt4, stronger effect = lower value 1.03 | S. cerevisiae deletion strains, locus YKL068W, stronger effect = lower value 1.02 | S. cerevisiae deletion strains, locus YKL085W, strain MDH1 (second series), stronger effect = lower value 0.999 | S. cerevisiae deletion strains, locus YKL085W, strain MDH1, stronger effect = lower value 0.999 | S. cerevisiae deletion strains, locus YKL190W, strain CNB1, stronger effect = lower value 1.03 | S. cerevisiae deletion strains, locus YKR001C, strain vps1, stronger effect = lower value 1.03 | [11] 1.04 | S. cerevisiae deletion strains, locus YLR058C, strain SHM2, stronger effect = lower value 1.02 | S. cerevisiae deletion strains, locus YLR102C, strain apc9, stronger effect = lower value 1.02 | [12] 1.04 | S. cerevisiae deletion strains, locus YLR268W, strain sec22, stronger effect = lower value 1.01 | S. cerevisiae deletion strains, locus YLR330W, strain CHS5, stronger effect = lower value 1.01 | S. cerevisiae deletion strains, locus YLR342W, strain FKS1 (second series), stronger effect = lower value 1.03 | S. cerevisiae deletion strains, locus YLR371W, strain rom2, stronger effect = lower value 1.02 | S. cerevisiae deletion strains, locus YLR418C, strain cdc73, stronger effect = lower value 1 | S. cerevisiae deletion strains, locus YML016C, strain PPZ1, stronger effect = lower value 1.02 | S. cerevisiae deletion strains, locus YML032C, strain rad52, stronger effect = lower value 1.02 | S. cerevisiae deletion strains, locus YML124C, strain tub3, stronger effect = lower value 1.01 | S. cerevisiae deletion strains, locus YMR078C, strain ctf18, stronger effect = lower value 1.03 | S. cerevisiae deletion strains, locus YMR223W, strain ubp8, stronger effect = lower value 1.04 | [13] 1.02 | [14] 1.05 | S. cerevisiae deletion strains, locus YNL067W, strain RPL9B, stronger effect = lower value 1.02 | S. cerevisiae deletion strains, locus YNL128W, strain TEP1, stronger effect = lower value 1.02 | [15] 1.01 | S. cerevisiae deletion strains, locus YNL233W, strain BNI4, stronger effect = lower value 1.01 | S. cerevisiae deletion strains, locus YNL250W, strain rad50, stronger effect = lower value 1.03 | S. cerevisiae deletion strains, locus YNL271C, strain bni1, stronger effect = lower value 1.03 | S. cerevisiae deletion strains, locus YNL298W, strain CLA4, stronger effect = lower value 1.04 | S. cerevisiae deletion strains, locus YNL307C, strain MCK1, stronger effect = lower value 1.02 | [16] 1.01 | S. cerevisiae deletion strains, locus YNR052C, strain pop2, stronger effect = lower value 1.02 | [17] 1.05 | S. cerevisiae deletion strains, locus YOL012C, strain htz1 1.16 | S. cerevisiae deletion strains, locus YOL147C, strain pex11, stronger effect = lower value 1.02 | S. cerevisiae deletion strains, locus YOR061W, strain CKA2, stronger effect = lower value 1.02 | S. cerevisiae deletion strains, locus YOR069W, strain VPS5, stronger effect = lower value 1.01 | S. cerevisiae deletion strains, locus YOR136W, strain idh2, stronger effect = lower value 1.02 | S. cerevisiae deletion strains, locus YOR144C, strain elg1, stronger effect = lower value 1.02 | S. cerevisiae deletion strains, locus YOR184W, strain ser1, stronger effect = lower value 1.03 | S. cerevisiae deletion strains, locus YOR316C, strain cot1, stronger effect = lower value 1.02 | [18] 1.03 | [19] 1.01 | S. cerevisiae deletion strains, locus YPR119W, strain clb2, stronger effect = lower value 1.01 | S. cerevisiae deletion strains, locus YPR141C, strain kar3, stronger effect = lower value 1.03 | S. cerevisiae deletion strains, locus YPR163C, strain tif3, stronger effect = lower value 1.02 | S. cerevisiae deletion strains, locus YPR167C, strain met16, stronger effect = lower value 1.02 | S. cerevisiae deletion strains, strain wtn01, stronger effect = lower value 1.01 | [20] 1.02

CCCc1ccc(-c2nc(-c3ccc(C)cc3)no2)cc1
inactive: [1] 0.999 | [2] 0.994 | [3] 0.971 | [5] 1.01 | [6] 1.01 | [7] 0.973 | [8] 1 | [21] 0.984 | [22] 0.978 | [9] 0.991 | [10] 0.95 | [11] 1.09 | [23] 0.995 | [24] 1.02 | [12] 1.04 | [25] 0.988 | [26] 0.992 | [13] 0.994 | [14] 1.04 | [15] 0.965 | [27] 0.987 | [16] 0.989 | [28] 0.973 | [18] 0.975 | [19] 0.941 | [29] 1.06 | [20] 1.01

CCCc1ccc(/C(C)=N\O)cc1
inactive: [1] 0.939 | [3] 0.955 | [4] 0.965 | [5] 0.858 | [7] 0.93 | [8] 0.778 | [9] 0.949 | [12] 0.834 | [25] 0.947 | [13] 0.963 | [14] 1.18 | [15] 0.946 | [27] 0.94 | [28] 0.96 | [17] 0.945 | [18] 0.848 | [19] 0.949
active: [2] 0.921 | [6] 0.902 | [21] 0.909 | [22] 0.926 | [10] 0.816 | [11] 0.777 | [23] 0.92 | [24] 0.756 | [26] 0.932 | [16] 0.919 | [29] 0.518

C/C(=N/O)c1ccc2c(c1)C(C)(C)CCC2(C)C
inactive: [1] 1.01 | [2] 0.987 | S. cerevisiae deletion strains, locus YCL061C, strain MRC1, stronger effect = lower value 0.964 | [3] 1.01 | [4] 0.99 | [5] 0.985 | [6] 0.995 | [7] 0.981 | [8] 0.984 | [21] 0.977 | [22] 0.976 | [9] 0.989 | [10] 0.954 | [11] 0.847 | [23] 0.985 | [24] 0.963 | [12] 0.939 | [25] 0.992 | [26] 0.991 | [13] 0.979 | [14] 0.92 | [15] 0.967 | [27] 0.962 | [16] 0.995 | [28] 0.958 | [18] 0.996 | [19] 0.953 | [29] 0.915
